esBAF inh = SWI/SNF esBAF complex inhibition; mouse ES cells, Bmi1-luciferase knock-in reporter, 24 h; 100% = twice the neutral-well signal; reporter increase, % at 12.5 µM; hit rate 2% among 350,000; in the data active = activation above about 40%; inconclusive = no clear call, values can overlap the other calls;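 note: 0% = median of the plate's neutral control wells and 100% = double that signal; a rise in the Bmi1 reporter signal indicates esBAF inhibition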
Wnt act = Wnt/beta-catenin pathway activation; activation, % at 9.35 µM; AID 743398; hit rate 1.2% among 300,000; Wnt/beta-catenin reporter cell assay, activator, plate reader; in the data active = activation above about 30%, passing the limit was not always enough; inconclusive = no clear call, values can overlap the other calls;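 note: 0% = neutral control wells and 100% = positive control wells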
C2C12 statin = suppression of simvastatin myotoxicity | hit rate 0.78% among 330,000 | rescue of ATP level, % at 7.49 µM | C2C12 myotubes + simvastatin, ATP luminescence, 48 h; scaled: DMSO 0, geranylgeraniol control 100;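 active = mean ATP rescue above about 67%, or every replicate alone reaching that limit, limit read from the data, passing the limit was not always enough; inconclusive = no clear call, values can overlap the other calls; inactive = mean under the limit and some replicate under it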;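 note: myotubes were challenged with 10 µM simvastatin during compound exposure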
MITF TRPM1 HTS = increases MITF-driven TRPM1 promoter luciferase signal. activation, % at 12.5 µM. SK-MEL-5 TRPM1-promoter luciferase, 24 h; % of positive control, neutral wells = 0. hit rate 0.75% among 300,000;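 active = mean activation of at least 80% with every replicate also reaching 80%; inconclusive = mean reaches 80% but some replicate falls short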;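 note: 0% = neutral control wells and 100% = parthenolide positive control wells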
The depositor's hits bear a star; ? = inconclusive; . = no result shown. An excerpt weighted towards active compounds, which were near 3% of everything screened.

SMILES | esBAF inh | Wnt act | C2C12 statin | MITF TRPM1 HTS
C[C@H]1CCCCO[C@H](CN(C)S(=O)(=O)c2cccs2)[C@@H](C)CN([C@@H](C)CO)C(=O)c2cc(NC(=O)Nc3ccc(F)cc3)ccc2O1 | 2 | . | -84 | .
Cc1noc(C)c1NC(=O)N(C)C[C@H]1Oc2ccc(NC(=O)NC(C)C)cc2C(=O)N([C@@H](C)CO)C[C@H]1C | -5 | . | -9 | .
Nc1nc(-c2ccc3c(c2)CCO3)cs1 | . | 34* | . | 52
C=CCSc1nnc(CSc2nc3sc4c(c3c(=O)[nH]2)CCCC4)n1-c1ccccc1 | 12 | -5 | 120* | 3
CCC1=NN(C(=O)c2ccccc2O)C(O)(c2ccccc2)C1 (centres undefined) | 87* | 2 | 0 | .
CCN(CC)S(=O)(=O)c1ccc(NC(=O)c2ccccc2N(C)S(C)(=O)=O)cc1 | 3 | -1 | -9 | -15
Cc1ccc2nc(NC(=O)C3CC3C)sc2c1 (centres undefined) | 72* | 28 | -23 | 49
C[C@H](CO)N1C[C@H](C)[C@@H](CN(C)Cc2ccc3c(c2)OCO3)Oc2ccc(NS(=O)(=O)c3ccc(F)cc3)cc2CC1=O | 7 | . | 150* | .
CCOc1ccccc1NC(=O)CN1C(=O)C(C)SC(C)C1=O (centres undefined) | . | 39* | . | -10
O=C(N[C@H]1CC[C@@H](CCNC(=O)C2CCOCC2)O[C@@H]1CO)c1ccccn1 | 0 | . | 4 | .
C[C@@H]1CN([C@@H](C)CO)C(=O)c2cc(NS(=O)(=O)c3cn(C)cn3)ccc2O[C@@H]1CN(C)Cc1ccc(Cl)c(Cl)c1 | -4 | . | 21 | .
COC(=O)c1ccc(CN2C(=O)NC(Cc3c[nH]c4ccccc34)C2=O)cc1 (centres undefined) | 46* | 4 | -2 | 55
C[C@@H]1CN([C@@H](C)CO)S(=O)(=O)c2ccc(-c3ccc(C(=O)N(C)C)cc3)cc2O[C@@H]1CN(C)C(=O)C1CCC1 | -4 | . | 7 | .
C[C@H](CO)N1C[C@H](C)[C@@H](CN(C)C(=O)Nc2ccc(F)cc2)Oc2ccc(NS(=O)(=O)c3ccccc3)cc2C1=O | 1 | . | 28 | .
Cc1sc2nc(-c3cccnc3)nc(Cl)c2c1-c1ccccc1 | 58* | 4 | -16 | 28
O=C(/C=C1\OCc2ccccc21)OCc1ccccc1 | . | 21 | . | .
Cc1ccc(-c2csc(NC(=O)c3cccc(C)c3)c2C(=O)O)cc1 | . | 40* | . | .
O=C(/C=C/c1ccco1)NCCc1ccccc1 | 52* | 55* | 8 | 63
CCOc1cccc(C(=O)Nc2cccc(-c3nnc(-c4ccc(C)cc4)o3)c2)c1 | -3 | . | -161 | -81
C=CCn1c(N)c(C(=O)Nc2ccccc2OC)sc1=S | -5 | -3 | . | -9
C[C@H](CO)N1C[C@H](C)[C@@H](CN(C)C(=O)NC2CCCCC2)Oc2ccc(NS(=O)(=O)c3ccccc3)cc2CC1=O | 4 | . | 26 | .
Oc1ccc(/C=N/Nc2ccccc2)cc1 | 6 | -3 | 7 | -17
CCCn1c(CNc2ccc(Br)cc2)nc2ccccc21 | 48* | 6 | 21 | 19
CCOC(=O)c1ccc(NC(=O)N2CCc3ccccc32)cc1 | 68* | 40* | 72* | 73
COc1ccc(-c2nn(-c3ccccc3)cc2C(=O)N2CCOCC2)cc1 | 4 | . | 14 | -6
SMILES | esBAF inh | Wnt act | C2C12 statin | MITF TRPM1 HTS
Cc1ccc(N=Nc2c(N)nn3c(N)c(C#N)c(C)nc23)cc1 | -7 | 0 | 3 | -39
c1ccc(-c2nc(-c3ccco3)cs2)nc1 | 34 | 3 | ? | 91*
COc1ccc(NC(=O)c2coc(C)c2)cc1 | 74* | 10 | 12 | .
C[C@@H]1CN([C@H](C)CO)C(=O)c2cc(NC(=O)c3ccncc3)ccc2O[C@@H]1CN(C)CC1CCCCC1 | 0 | . | 42 | .
O=C(Nc1sc(-c2ccccc2)cc1C(=O)O)c1ccccc1 | . | 34* | . | 71
Cn1cccc1C(=O)C(=O)Nc1cc(Cl)cc(Cl)c1 | 49* | 7 | . | 46
CN1CCCC1CCNc1ccc2oc3ccccc3c(=O)c2c1 (centres undefined) | . | 3 | . | .
Fc1cccc(Cl)c1/C=N/Nc1ccccn1 | 56* | 17 | 30 | 35
CCSc1nnc2c(n1)[nH]c1c(C)cccc12 | 89* | . | -31 | 31
Cc1ccc(S(=O)(=O)N[C@@H](C)CO)cc1 | . | -4 | . | .
Cc1ccccc1C(=O)O/N=C(\N)Cc1cccs1 | 53* | 17 | -6 | 94*
C[C@@H]1CN([C@H](C)CO)C(=O)c2cccc(NS(=O)(=O)c3ccc(Cl)cc3)c2O[C@@H]1CN(C)CC1CCCCC1 | -8 | . | 1 | .
CNC(=O)C[C@@H]1CC[C@H]2[C@@H](COc3ccc(NC(=O)Nc4ccc(F)cc4)cc3C(=O)N2C)O1 | -4 | . | 2 | .
C[C@@H]1CN([C@@H](C)CO)C(=O)c2cc(-c3ccncc3)cnc2O[C@H]1CN(C)C(=O)C1CCC1 | . | . | -12 | .
CC(C)(C)c1ccc(C(=O)Nc2ccc(Cl)cc2)cc1 | . | 15 | . | 99*
O=C(NCc1ccccc1)C1=C[C@@H](c2ccc3c(c2)OCO3)C[C@@H](OCCCCO)O1 | 3 | -2 | 6 | -5
O=C1/C(=C/c2cccs2)SC(=S)N1CCC(=O)N1CCCCC1CCO (centres undefined) | 60* | 9 | 13 | 35
CCCNC(=O)c1ccc(COc2ccc(Cl)cc2)o1 | -7 | -1 | -11 | 0
O=C(O)CC(CN1C(=O)c2ccccc2C1=O)c1ccccc1 (centres undefined) | -10 | 45* | -11 | 7
CN1CCN(C(=O)C[C@H]2CC[C@H]3[C@@H](COC[C@H](O)CN3Cc3ccc4c(c3)OCO4)O2)CC1 | -5 | . | -18 | .
COCCCN1C(=O)C(=O)/C(=C(/O)c2ccc(OC)cc2)C1c1cccc(OC)c1 (centres undefined) | -4 | . | 125* | 6
C[C@H](CO)N1C[C@H](C)[C@H](CN(C)Cc2ccccc2)OCCCC[C@H](C)Oc2ccc(NC(=O)Nc3ccc4c(c3)OCO4)cc2C1=O | -1 | . | -136 | .
COc1ccc(NC(=O)c2noc3c2CCC3)cc1 | 95* | 28 | -2 | .
c1csc(-c2cn3ccc4ccccc4c3n2)c1 | 72* | 23 | -83 | 17
O=C(NCC1CC1)Nc1ccc(Cl)cc1 | 68* | 12 | -6 | ?
SMILES | esBAF inh | Wnt act | C2C12 statin | MITF TRPM1 HTS
CCN(CC)C(=O)c1ccc(COc2ccc(Cl)c(C)c2)o1 | 78* | 1 | -9 | .
O=C(Nc1ccc2c(c1)OCO2)Nc1ccc2c(c1)OCO2 | . | 30 | . | 75
Cc1cccc(C)c1NC(=O)c1ccc(N2CCCC2=O)cc1 | -4 | -5 | 0 | 11
COc1ccccc1NNC(=O)c1cc(C(C)(C)C)nn1Cc1ccccc1 | . | 54* | . | .
CN(C(=O)c1ccco1)c1nnc(C23CC4CC(CC(C4)C2)C3)s1 | 67* | 23 | -13 | .
O=C1O/C(=C\C(=O)N2CCOCC2)c2ccccc21 | 1 | . | -6 | -17
CN1C(=O)c2cc(NC(=O)NC3CCCC3)ccc2OC[C@H]2O[C@H](CC(=O)NCC3CC3)CC[C@@H]21 | 4 | . | -3 | .
O=C(C/C=N/OCc1c(Cl)cccc1Cl)c1cnc(-c2ccccc2)s1 | 12 | . | 108* | 10
Cc1ccc(Nc2nc3ccccc3o2)cc1F | 14 | 31* | . | 12
COC(CN(C(=O)CCl)C(C(=O)NC1CCCCC1)c1ccc(Cl)cc1)OC (centres undefined) | -3 | -2 | 71* | 1
CC(C)CC(=O)N/C(N)=N/c1nc2ccccc2o1 | 75* | 53* | -3 | 86*
S=C(N/N=C/c1ccc(Cl)cc1)N1CCOCC1 | 8 | . | -6 | 42
COc1ccc(C#Cc2c(-c3ccccc3)n(C)c3ccccc23)cc1 | 1 | -4 | 1 | -18

Bioassay records: PubChem BioAssay, Broad Institute
